Measurements from PubChem BioAssay (NCI).
The panel holds about 79,000 compounds, 15% with a hit somewhere; the sample as a whole holds those more often. Active and inactive are the calls of the source. Rule as the data show it: active = growth inhibition above about 70%; inactive = the rest. Where a SMILES comes first, the peptide text is derived from it. [ ]: non-standard residue; d: D form. The star is where a group is joined. ξ: configuration not given here. X14 = COC1=CC(=O)N(C(=O)C(O*)C(C)C)C1Cc1ccccc1; ξNMe2Val = CC(C)C(C(=O)*)N(C)C; NMeV = CN[CH](C(=O)O)C(C)C

What was measured:
[1] = NCI Yeast Anticancer Drug Screen. Data for the rad50 strain (AID 155);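 also: 0% = growth of vehicle-only cultures of the same strain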; conditions: S. cerevisiae rad50 strain growth inhibition; at 50.0 µM; hits give high values
Method in brief: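 A DNA repair-deficient yeast mutant serves as the test organism; compound-induced growth inhibition is calculated against vehicle-treated cells.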

[2] = NCI Yeast Anticancer Drug Screen. Data for the mec2-1 strain (AID 157); conditions: S. cerevisiae mec2-1 strain, at 50.0 µM, hits give high values
Method in brief: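 Cells of the genetically defined mec2-1 yeast strain are incubated with test compound. Inhibition of growth is calculated against vehicle-treated controls.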

[3] = NCI Yeast Anticancer Drug Screen. Data for the sgs1 mgt1 strain (AID 161);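 also: 0% = growth of cultures given vehicle only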; conditions: S. cerevisiae sgs1 mgt1 strain, at 50.0 µM, hits give high values
Method in brief: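 Test agents were incubated with a DNA-repair-mutant yeast strain. Growth was then read and compared against vehicle-treated controls.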

[4] = NCI Yeast Anticancer Drug Screen. Data for the cln2 rad14 strain (AID 165);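 also: 0% = growth equal to vehicle treated cultures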; conditions: S. cerevisiae cln2 rad14 strain, at 50.0 µM, hits give high values
Method in brief: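 The screen exposed genetically defined yeast (cln2 rad14) to test compounds and scored growth inhibition relative to vehicle-treated controls.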

[5] = NCI Yeast Anticancer Drug Screen. Data for the bub3 strain (AID 167); conditions: S. cerevisiae bub3 mutant strain, at 50.0 µM, hits give high values
Method in brief: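 Inhibition values come from growth of compound-treated mutant yeast normalised to vehicle-treated controls.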

[6] = NCI Yeast Anticancer Drug Screen. Data for the mlh1 rad18 strain (AID 175); conditions: S. cerevisiae mlh1 rad18 strain growth inhibition; at 50.0 µM; hits give high values
Method in brief: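 Compound-treated yeast growth, normalised to vehicle controls. Strain bears defined DNA repair mutations.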

Measured: growth inhibition

Cc1ccc([Se][Se]c2ccc(C)cc2)cc1
inactive: [1] 55.5% | [2] 10.7% | [3] 35.6% | [4] 30.1% | [5] 41% | [6] 43%

C1C2CC3C1C1CN3C21 (stereo not drawn)
inactive: [1] 16.9% | [2] 2.65% | [3] 5.45% | [4] -28% | [5] -8.8% | [6] 12.2%

COc1ccc2c(c1O)[C@@]13CCCC=C1[C@@H](C2)[N+](C)(C)CC3
inactive: [1] 22.4% | [2] 13.7% | [3] -19.9% | [4] 15.8% | [5] -1.35% | [6] -29.6%

O=P1(N2CCCCC2)OCC2(CO1)COP(=O)(N1CCCCC1)OC2 (stereo not drawn)
inactive: [1] -7.15% | [2] -0.6% | [3] 0.1% | [4] -7.55% | [5] -1.65% | [6] 3.2%

CCOC(=O)C(Br)CBr (stereo not drawn)
inactive: [1] 6.35% | [2] -17.9% | [3] 4.85% | [4] -2.3% | [5] -16.1% | [6] 23.1%

c1cc[n+]2c(c1)-c1cccc[n+]1CC2
inactive: [1] 65.8% | [2] 11% | [3] 52.7% | [4] 26% | [5] 19.3% | [6] 53.1%

NC(=O)C(N)C(F)c1ccccc1 (stereo not drawn)
inactive: [1] -11.4% | [2] 2.85% | [3] -16.4% | [4] -13.6% | [5] -11.7% | [6] 16.8%

CCOc1ccc2ccccc2c1OP(=O)(OCC)OCC
inactive: [1] 23.9% | [2] 22% | [3] 38.9% | [4] 29.6% | [5] 40.4% | [6] 25.6%

Nc1cc([N+](=O)[O-])cc([N+](=O)[O-])c1
inactive: [1] -6.6% | [2] -9.3% | [3] 30.1% | [4] 4.9% | [5] 2.5% | [6] 41.3%

CCCCCSP(SCCCCC)c1ccccc1
inactive: [2] 67.3% | [4] 37.6% | [5] 40.4% | [6] 61.8%
active: [1] 79.8% | [3] 79.5%

[NH-]C(CCC(N)=O)C(=O)O.[NH-]C(CCC(N)=O)C(=O)O.[Pd+2] (stereo not drawn)
inactive: [1] -14.6% | [2] -3.2% | [3] -7.55% | [4] -71.6% | [5] -1.1% | [6] -8.1%

CCOP(=O)(O)C1CCCC(C)[N-]1.CCOP(=O)(O)C1CCCC(C)[N-]1.CCOP(=O)(O)C1CCCC(C)[N-]1.[Ti+3] (stereo not drawn)
inactive: [1] 1.7% | [2] 0.1% | [3] -6.55% | [4] -24.1% | [5] -6.3% | [6] 2.6%

O=[N+]([O-])c1ccc2c(c1)[O][Sn]([I])([I])[O]2
inactive: [1] -6% | [2] -3.95% | [3] 8.8% | [4] 6.7% | [5] 1.95% | [6] -3.9%

CC(C)COP(=O)(Cc1ccccc1)OCC(C)C
inactive: [1] 8.85% | [2] 5.65% | [3] -0.5% | [4] 11.8% | [5] 5% | [6] -6.2%

CC1CN=C(NCc2ccccc2)S1 (stereo not drawn)
inactive: [1] -33.2% | [2] 16.6% | [3] -33.5% | [4] 21.9% | [5] -1.05% | [6] -6.6%

CN1C2CCC1CC(OC(=O)/C=C\c1ccccc1)C2 (stereo not drawn)
inactive: [1] 29% | [2] -7.7% | [3] -5.45% | [4] 1.95% | [5] 8.45% | [6] 9.6%

CCOP(=O)(NC(C)(C)C)OCC
inactive: [1] -15.1% | [2] -54% | [3] -21.4% | [4] 8% | [5] -26.1% | [6] -12.8%

[N-]=[N+]=Nc1ccnc2cc(Cl)ccc12
inactive: [1] -29.9% | [2] -5.55% | [3] -9.05% | [4] -68% | [5] -5.45% | [6] -10.7%

CC1=NCCc2c1[nH]c1cc(O)ccc21
inactive: [1] 6.65% | [2] -28.1% | [3] -12.6% | [4] -3.85% | [5] -15.6% | [6] 4%

O=S(=O)(c1ccc(O)cc1)c1ccccc1O
inactive: [1] -1.95% | [2] -6.35% | [3] 15.2% | [4] 3.75% | [5] 0.6% | [6] 28.9%

O=C(Nc1cccc(S(=O)(=O)F)c1)c1cccc([N+](=O)[O-])c1
active: [1] 96.5% | [2] 94.8% | [3] 98.5% | [4] 91.7% | [5] 95.6% | [6] 96.8%

O=Cc1ccccc1O.[Zn+2]
inactive: [1] 9.25% | [2] 6.2% | [3] 2.8% | [4] 3.6% | [5] 0.75% | [6] 1.6%

O=CNc1ccccc1
inactive: [1] 18.6% | [2] 1.7% | [3] 0.85% | [4] 6.5% | [5] 7.65% | [6] 7.25%

S=C([S-])N1CCCCC1.S=C([S-])N1CCCCC1.[Zn]
inactive: [4] 22.9% | [5] -3% | [6] 65%
active: [1] 79.5% | [2] 73.3% | [3] 96%

N#CCN(CC#N)[N+](=O)[O-]
inactive: [1] 6.8% | [2] -4.95% | [3] -14.2% | [4] -6% | [5] -26.3% | [6] 0.4%

O=P(c1ccccc1)(c1ccccc1)c1ccccc1.O=P(c1ccccc1)(c1ccccc1)c1ccccc1.O=S(=O)(O)O.[Fe]
inactive: [1] -8.3% | [2] 3.45% | [3] 9.35% | [4] 17.6% | [5] 23.6% | [6] 8.2%

COc1ccc(OP2OCC(C)O2)cc1 (stereo not drawn)
inactive: [1] -1.1% | [2] -46.8% | [3] -10.4% | [4] -30% | [5] -2.6% | [6] 2.5%

N/C(=N/N=C/c1ccc(O)cc1)N[N+](=O)[O-]
inactive: [1] -2.4% | [2] -29.6% | [3] -14.3% | [4] -31.5% | [5] -6.75% | [6] 9%

Nn1cnnc1
inactive: [1] -12.9% | [2] -7.95% | [3] -9.7% | [4] -9.35% | [5] -3.05% | [6] -16.2%

COc1ccc2[se]c(C)nc2c1
inactive: [1] -26.2% | [2] -35.1% | [3] 5.3% | [4] -2.6% | [5] -17.3% | [6] -18.6%

Nc1nnc(N)n1N
inactive: [1] 15.8% | [2] -21.2% | [3] -8.15% | [4] -20.3% | [5] 1.5% | [6] -1.65%

Cc1cc(NC(=O)/C=C/c2ccc([N+](=O)[O-])cc2Cl)ccc1S(=O)(=O)F
inactive: [1] -30.5% | [2] -8.5% | [3] -5.6% | [4] -17.4% | [5] 2.85% | [6] -32.5%

Cc1ccccc1/C(=C/c1ccc([N+](=O)[O-])cc1)C(=O)Nc1ccc(S(=O)(=O)F)cc1
active: [1] 97.1% | [2] 95.5% | [3] 96.3% | [4] 96.3% | [5] 96.5% | [6] 97.5%

O=[N+]([O-])c1cccc(N=Nc2ccc(N(CCCl)CCCl)cc2)c1
inactive: [1] -23.4% | [2] 0.6% | [3] -2.55% | [4] -27.2% | [5] 4.65% | [6] 11.6%

CC(=O)N(C)C(=O)Oc1cccc2ccccc12
inactive: [1] -8.35% | [2] 17.4% | [3] -10.8% | [4] -34.2% | [5] -27.1% | [6] -0.55%

COC1=CC(=O)N(C(=O)C(OC(=O)C2CCCN2C(=O)C2CCCN2C(=O)C(C(C)C)N(C)C(=O)C(NC(=O)C(C(C)C)N(C)C)C(C)C)C(C)C)C1Cc1ccccc1 (stereo not drawn) (ξNMe2Val-V[NMeV]PP-X14; configuration not given here)
inactive: [1] 16.9% | [2] -21.4% | [3] -4.25% | [4] -7.6% | [5] 28.9% | [6] -32.6%

O=C1C=CC(=Nc2ccc(N(CCCl)CCCl)cc2)C=C1
inactive: [1] 39.5% | [2] 18.8% | [3] 13.3% | [4] 3.5% | [5] 7.1% | [6] 3.5%

O=C(Nc1ccccc1)Nc1ccc(N(CCCl)CCCl)cc1
inactive: [1] 21.8% | [2] 18.6% | [3] 10.8% | [4] 13.5% | [5] 13.7% | [6] 31.8%
